Test results: PubChem BioAssay
“And” between values parts separate entries of the source, which are not always exact repeats. Equal values may be shown once. The source made the active and inactive calls.

Key:
[1] = test system: PRMT1 (protein arginine N-methyltransferase 1); assay: PRMT1 binders on small-molecule microarrays, primary screen, biochemical, small-molecule microarray, 635 nm fluorescence (AID 1088); details: small-molecule microarray binding, higher = more signal;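 further: binding of Prmt1 protein to compounds spotted on small-molecule microarray slides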
[2] = yeast growth modulation, basal conditions, primary screen, YJM789 clinical isolate, OD600, 24 h (AID 1089);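 further: growth of clinical yeast isolate S. cerevisiae YJM 789 seeded 1000 cells per well; test concentration not given here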; details: S. cerevisiae YJM789 growth, higher = more signal, called active from +8 up or from −8 down
[3] = fission yeast growth modulation, primary screen, strain 972, OD600, 24 h, no modulator (AID 1090);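 further: basal condition with compound alone and no growth modifier present; test concentration not given here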; details: S. pombe 972 growth, higher = more signal, called active from +8 up or from −8 down
[4] = S. cerevisiae growth modulation with rapamycin, primary screen, strain BY4716, OD600, 96 h (AID 1091); details: higher = more signal, called active from +8 up or from −8 down; further: test concentration not given here
[5] = target: Torsin-1A-interacting protein 2 (Homo sapiens) (UniProt Q8NFQ8); assay: LULL1 binders on small-molecule microarray, primary screen, cell lysate, human LULL1 lysate, 635/667 nm fluorescence (AID 1092); details: hLULL1 lysate binding, 635 nm fluorescence, higher = more signal;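 further: probe is lysate of COS7 cells overexpressing human LULL1; score merges per-feature 667 nm fluorescence with signal-to-noise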
Chain of Torsin-1A-interacting protein 2 (Homo sapiens) (Q8NFQ8 whole entry, looked up): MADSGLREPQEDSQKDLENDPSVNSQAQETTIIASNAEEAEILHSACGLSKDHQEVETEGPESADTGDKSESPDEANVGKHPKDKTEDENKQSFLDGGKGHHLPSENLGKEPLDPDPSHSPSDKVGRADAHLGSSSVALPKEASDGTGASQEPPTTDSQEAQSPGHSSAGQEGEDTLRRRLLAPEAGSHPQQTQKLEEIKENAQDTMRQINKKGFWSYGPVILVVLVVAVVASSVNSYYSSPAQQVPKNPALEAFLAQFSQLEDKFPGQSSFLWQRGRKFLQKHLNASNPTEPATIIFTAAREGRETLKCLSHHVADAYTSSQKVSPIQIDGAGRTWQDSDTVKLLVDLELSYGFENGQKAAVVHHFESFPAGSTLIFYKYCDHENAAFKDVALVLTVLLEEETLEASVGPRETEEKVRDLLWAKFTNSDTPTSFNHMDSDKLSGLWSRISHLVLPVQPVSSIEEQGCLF

[6] = E. coli growth modulation, two-sided OD650, primary screen, E. coli filamentation project, strain DRC41, 24 h (AID 1093); details: OD650, 24 h, higher = more signal, called active from +8 up or from −8 down;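 further: MC1000 strain lacking acrAB efflux and sulA so SOS filamentation is blocked; test concentration not given here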
[7] = small-molecule microarray binders of probe aLefty2, primary screen, biochemical, biotinylated probe, 635/667 nm fluorescence (AID 1094); details: higher = more signal;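 further: score merges spot fluorescence near 667 nm with spot signal-to-noise ratio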
[8] = test system: Noggin (protein binding on small-molecule microarray); assay: Noggin binders on small-molecule microarray, primary screen, biochemical, 635/667 nm fluorescence (AID 1095); details: 635 nm fluorescence, higher = more signal;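 further: score merges 667 nm feature fluorescence with signal to noise over triplicate slides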
[9] = target: Neurogenic locus notch homolog protein 3 (Homo sapiens) (UniProt Q9UM47); assay: NOTCH3 binders on small-molecule microarray, primary screen, biochemical, 635/667 nm fluorescence (AID 1096); details: NOTCH3 binding, 635 nm fluorescence, higher = more signal
Chain of Neurogenic locus notch homolog protein 3 (Homo sapiens) (Q9UM47 whole entry, looked up): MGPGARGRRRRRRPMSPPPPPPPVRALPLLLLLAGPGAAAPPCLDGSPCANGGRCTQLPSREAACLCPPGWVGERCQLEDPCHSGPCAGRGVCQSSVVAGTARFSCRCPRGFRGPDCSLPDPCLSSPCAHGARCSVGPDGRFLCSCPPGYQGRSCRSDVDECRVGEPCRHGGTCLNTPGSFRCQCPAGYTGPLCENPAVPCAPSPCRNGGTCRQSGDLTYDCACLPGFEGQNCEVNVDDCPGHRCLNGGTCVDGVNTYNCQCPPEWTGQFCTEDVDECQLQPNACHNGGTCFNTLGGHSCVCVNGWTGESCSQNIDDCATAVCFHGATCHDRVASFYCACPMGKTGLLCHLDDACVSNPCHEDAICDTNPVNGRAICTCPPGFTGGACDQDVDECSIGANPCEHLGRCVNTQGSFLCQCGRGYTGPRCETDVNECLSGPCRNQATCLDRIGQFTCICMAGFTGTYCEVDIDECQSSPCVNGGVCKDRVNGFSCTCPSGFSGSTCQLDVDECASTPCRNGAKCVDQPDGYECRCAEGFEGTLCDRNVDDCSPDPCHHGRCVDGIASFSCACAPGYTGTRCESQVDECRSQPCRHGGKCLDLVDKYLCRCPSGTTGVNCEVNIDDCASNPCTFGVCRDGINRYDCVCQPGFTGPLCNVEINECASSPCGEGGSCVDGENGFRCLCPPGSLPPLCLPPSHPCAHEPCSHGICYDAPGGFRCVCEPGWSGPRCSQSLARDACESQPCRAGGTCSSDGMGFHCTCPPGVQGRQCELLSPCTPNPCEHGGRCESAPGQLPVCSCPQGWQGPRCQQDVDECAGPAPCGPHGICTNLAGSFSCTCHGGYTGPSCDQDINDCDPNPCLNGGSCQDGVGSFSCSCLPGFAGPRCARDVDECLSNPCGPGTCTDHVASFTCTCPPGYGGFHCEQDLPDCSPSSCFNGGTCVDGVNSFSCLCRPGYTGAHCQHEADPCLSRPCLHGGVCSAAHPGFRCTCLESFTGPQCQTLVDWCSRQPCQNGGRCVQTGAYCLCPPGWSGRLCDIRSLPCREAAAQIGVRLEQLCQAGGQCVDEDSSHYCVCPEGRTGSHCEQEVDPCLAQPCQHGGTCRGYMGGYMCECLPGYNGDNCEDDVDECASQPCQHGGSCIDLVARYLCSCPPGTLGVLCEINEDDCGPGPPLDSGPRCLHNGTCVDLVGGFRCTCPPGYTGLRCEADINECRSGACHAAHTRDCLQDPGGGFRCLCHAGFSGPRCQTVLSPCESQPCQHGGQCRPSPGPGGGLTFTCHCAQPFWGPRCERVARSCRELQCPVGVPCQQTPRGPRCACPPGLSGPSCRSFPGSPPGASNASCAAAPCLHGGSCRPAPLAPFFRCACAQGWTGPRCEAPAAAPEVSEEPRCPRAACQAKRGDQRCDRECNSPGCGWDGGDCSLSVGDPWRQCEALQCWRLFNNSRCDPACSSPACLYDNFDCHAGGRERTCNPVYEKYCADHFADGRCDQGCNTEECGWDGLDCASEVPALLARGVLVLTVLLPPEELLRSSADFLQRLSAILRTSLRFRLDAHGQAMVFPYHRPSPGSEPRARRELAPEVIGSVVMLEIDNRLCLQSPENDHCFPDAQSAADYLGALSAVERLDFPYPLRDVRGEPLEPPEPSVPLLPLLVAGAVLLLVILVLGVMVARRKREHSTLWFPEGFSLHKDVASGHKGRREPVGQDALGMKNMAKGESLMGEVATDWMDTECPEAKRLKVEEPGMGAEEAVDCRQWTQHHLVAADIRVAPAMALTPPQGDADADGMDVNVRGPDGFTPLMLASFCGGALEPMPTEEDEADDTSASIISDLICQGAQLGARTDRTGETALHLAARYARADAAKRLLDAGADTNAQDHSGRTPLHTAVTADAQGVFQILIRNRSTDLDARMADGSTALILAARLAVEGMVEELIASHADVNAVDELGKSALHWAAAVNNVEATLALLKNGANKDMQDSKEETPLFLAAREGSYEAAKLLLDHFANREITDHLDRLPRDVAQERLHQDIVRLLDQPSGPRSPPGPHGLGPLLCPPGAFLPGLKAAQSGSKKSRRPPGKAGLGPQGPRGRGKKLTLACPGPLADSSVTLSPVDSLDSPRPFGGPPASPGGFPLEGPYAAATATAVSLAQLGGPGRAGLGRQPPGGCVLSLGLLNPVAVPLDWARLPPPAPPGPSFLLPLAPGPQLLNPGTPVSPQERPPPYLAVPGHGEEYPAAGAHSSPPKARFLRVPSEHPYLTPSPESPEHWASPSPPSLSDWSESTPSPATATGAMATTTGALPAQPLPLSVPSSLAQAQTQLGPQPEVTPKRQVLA

[10] = small-molecule microarray binders of probe aEGFR, primary screen, biochemical, biotinylated probe, 635/667 nm fluorescence (AID 1097); details: higher = more signal;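 further: probe is a biotinylated anti-EGFR antibody binding compounds printed on slides; score combines fluorescence near 667 nm and signal to noise of each spot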
[11] = test system: Plasmodium falciparum Sir2 (PF13_0152, Sir2A); assay: pfSir2 binders on small-molecule microarrays, primary screen, biochemical, small-molecule microarray, 635 nm fluorescence (AID 1098); details: small-molecule microarray binding, fluorescence 635 nm; higher = more signal;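 further: score merges spot fluorescence intensity with its signal-to-noise ratio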
[12] = small-molecule microarray binders of probe aDKK1, primary screen, biochemical, biotinylated probe, 635/667 nm fluorescence (AID 1099); details: higher = more signal;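 further: score merges 667nm spot fluorescence with signal to noise across triplicate slides; reference of the scale not given here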
[13] = small-molecule microarray binders of probe aCHRDL2, primary screen, biochemical, biotinylated probe, 635/667 nm fluorescence (AID 1100); details: higher = more signal
[14] = splicing luciferase reporter signal modulators, primary screen, spliceosome inhibition project, cell-based, HEK293, splice +/- reporter (AID 1101); details: luminescence, 24 h, higher = more signal, called active from +8 up or from −8 down;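 further: HEK293 cells carrying a splicing-competent luciferase reporter gene; test concentration not given here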
[15] = target: Fibroblast growth factor 10 (Homo sapiens) (UniProt O15520); assay: FGF10 binders on small-molecule microarrays, primary screen, biochemical, small-molecule microarray, 635 nm fluorescence (AID 1102); details: FGF10 binding, fluorescence 635 nm, higher = more signal
Chain of Fibroblast growth factor 10 (Homo sapiens) (O15520 whole entry, looked up): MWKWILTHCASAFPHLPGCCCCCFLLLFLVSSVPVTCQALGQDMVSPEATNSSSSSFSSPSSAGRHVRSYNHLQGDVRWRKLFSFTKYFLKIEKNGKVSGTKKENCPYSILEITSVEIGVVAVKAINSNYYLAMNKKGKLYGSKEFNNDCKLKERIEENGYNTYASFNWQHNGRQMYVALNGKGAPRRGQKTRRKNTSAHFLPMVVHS

[16] = test system: glycogen synthase kinase-3 (GSK3A per assay name; protocol says GSK3B); assay: GSK3 binders on small-molecule microarrays, primary screen, biochemical, small-molecule microarray, 635 nm fluorescence, GSK3A (AID 1103); details: small-molecule microarray binding, fluorescence 635 nm; higher = more signal; further: the record names both GSK3A and GSK3B
[17] = target: Epidermal growth factor receptor (Homo sapiens) (UniProt P00533); assay: EGFR binders on small-molecule microarrays, primary screen, biochemical, small-molecule microarray, 635 nm fluorescence (AID 1104); details: EGFR binding, higher = more signal;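 further: score merges 667 nm emission intensity with spot signal to noise over triplicate slides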
Chain of Epidermal growth factor receptor (Homo sapiens) (P00533 whole entry, looked up): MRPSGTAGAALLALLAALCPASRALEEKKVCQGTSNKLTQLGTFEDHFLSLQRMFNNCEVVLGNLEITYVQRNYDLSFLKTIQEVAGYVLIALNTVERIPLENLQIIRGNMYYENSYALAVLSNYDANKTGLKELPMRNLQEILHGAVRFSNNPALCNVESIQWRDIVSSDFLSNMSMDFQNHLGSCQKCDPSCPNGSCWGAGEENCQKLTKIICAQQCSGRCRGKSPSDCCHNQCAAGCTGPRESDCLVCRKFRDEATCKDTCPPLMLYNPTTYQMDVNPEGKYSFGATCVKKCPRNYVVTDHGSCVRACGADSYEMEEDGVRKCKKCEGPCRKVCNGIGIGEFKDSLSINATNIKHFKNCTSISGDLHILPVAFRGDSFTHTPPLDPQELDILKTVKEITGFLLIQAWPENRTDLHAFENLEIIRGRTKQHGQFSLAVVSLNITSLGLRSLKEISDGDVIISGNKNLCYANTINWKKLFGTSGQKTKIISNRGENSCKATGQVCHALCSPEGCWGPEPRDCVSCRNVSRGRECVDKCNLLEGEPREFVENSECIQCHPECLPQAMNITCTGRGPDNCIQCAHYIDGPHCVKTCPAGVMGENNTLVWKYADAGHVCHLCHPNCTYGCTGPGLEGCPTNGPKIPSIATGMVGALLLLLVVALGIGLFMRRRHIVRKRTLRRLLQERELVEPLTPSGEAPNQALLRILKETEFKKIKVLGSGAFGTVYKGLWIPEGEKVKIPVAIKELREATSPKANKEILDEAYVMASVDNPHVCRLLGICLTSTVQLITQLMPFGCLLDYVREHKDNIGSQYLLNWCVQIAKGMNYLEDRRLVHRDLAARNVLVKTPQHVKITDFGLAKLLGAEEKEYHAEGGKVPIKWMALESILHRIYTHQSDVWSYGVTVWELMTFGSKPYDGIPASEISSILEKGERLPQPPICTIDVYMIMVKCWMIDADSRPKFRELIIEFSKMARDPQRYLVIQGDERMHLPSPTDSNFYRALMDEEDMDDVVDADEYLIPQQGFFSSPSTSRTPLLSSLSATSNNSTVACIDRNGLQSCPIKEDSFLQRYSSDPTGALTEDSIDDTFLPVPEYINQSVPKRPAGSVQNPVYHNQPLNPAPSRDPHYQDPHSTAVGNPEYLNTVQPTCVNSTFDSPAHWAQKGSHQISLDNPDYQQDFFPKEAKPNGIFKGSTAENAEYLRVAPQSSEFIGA

[18] = target: Follistatin-related protein 3 (Homo sapiens) (UniProt O95633); assay: FSTL3 binders on small-molecule microarrays, primary screen, biochemical, small-molecule microarray, 635 nm fluorescence (AID 1105); details: FSTL3 binding, higher = more signal;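 further: score merges emission near 667 nm and signal to noise per printed spot across three slides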
Chain of Follistatin-related protein 3 (Homo sapiens) (O95633 whole entry, looked up): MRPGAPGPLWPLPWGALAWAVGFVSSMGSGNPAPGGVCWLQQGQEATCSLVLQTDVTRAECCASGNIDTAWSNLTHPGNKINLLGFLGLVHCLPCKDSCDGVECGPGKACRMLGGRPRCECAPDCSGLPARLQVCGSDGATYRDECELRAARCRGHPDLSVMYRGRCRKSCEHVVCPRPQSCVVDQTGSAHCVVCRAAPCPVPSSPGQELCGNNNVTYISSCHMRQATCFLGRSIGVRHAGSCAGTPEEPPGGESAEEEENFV

[19] = target: Dickkopf-related protein 1 (Homo sapiens) (UniProt O94907); assay: DKK1 binders on small-molecule microarrays, primary screen, biochemical, small-molecule microarray, 635 nm fluorescence scan (AID 1106); details: DKK1 binding, higher = more signal;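 further: score merges emission near 667 nm with signal to noise over three replicate slides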
Chain of Dickkopf-related protein 1 (Homo sapiens) (O94907 whole entry, looked up): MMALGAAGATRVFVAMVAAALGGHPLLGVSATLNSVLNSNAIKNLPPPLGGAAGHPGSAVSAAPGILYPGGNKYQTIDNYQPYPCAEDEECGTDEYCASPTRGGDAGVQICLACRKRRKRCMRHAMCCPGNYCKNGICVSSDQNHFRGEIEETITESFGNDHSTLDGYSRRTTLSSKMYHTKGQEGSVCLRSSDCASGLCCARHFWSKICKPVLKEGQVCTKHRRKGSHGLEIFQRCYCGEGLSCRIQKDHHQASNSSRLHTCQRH

[20] = test system: Inhibin beta A chain (activin A); assay: INHBA (activin A) binders on microarrays, primary screen, biochemical, small-molecule microarray, 635 nm fluorescence scan (AID 1107); details: small-molecule microarray binding, higher = more signal;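 further: mouse activin A protein probed at 4.33 µg/mL on printed slides; score merges bound-protein fluorescence near 667 nm with spot signal-to-noise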

SMILES | composite z-score [1] | z-score [2] | z-score [3] | z-score [4] | composite z-score [5] | z-score [6] | composite z-score [7] | composite z-score [8] | composite z-score [9] | composite z-score [10] | composite z-score [11] | composite z-score [12] | composite z-score [13] | z-score [14] | composite z-score [15] | composite z-score [16] | composite z-score [17] | composite z-score [18] | composite z-score [19] | composite z-score [20]
Cc1cc2c(nc1C)CCCN2CC(C)ON=C[C@@H](C)[C@H](OCc1ccccc1)C(C)C (stereo not given in full) | -1.37 | 0.481 (inactive) | 0.514 (inactive) | 1.24 (inactive) | -0.817 | 0.448 (inactive) | -0.134 | 0.41 | 0.298 | -0.068 | -0.146 | -0.14 | -0.499 | 0.332 (inactive) | -0.375 | -0.857 | 0.0333 | -0.0161 | 0.227 | 0.622
C[N+](C)(C)CCCCCCNC(=O)[C@H]1C[C@H]2C(=O)N[C@@H](CCCC[N+](C)(C)C)C(=O)N2[C@H]1c1ccc(O)cc1 | 0.258 and -0.147 | 0.166 (inactive) and 0.547 (inactive) | 0.268 (inactive) and -0.656 (inactive) | 0.122 (inactive) and 0.411 (inactive) | 0.106 and 0.967 | 0.595 (inactive) and -0.0409 (inactive) | -0.0322 and -0.0179 | 0.938 and 0.161 | -0.275 and -0.316 | -0.151 and -0.236 | 0.819 and 1.44 | -0.359 and -0.0843 | -0.304 and 0.224 | -0.616 (inactive) and -0.146 (inactive) | 0.508 and -0.456 | -0.253 and -0.528 | 0.28 and -0.409 | 0.41 and -0.414 | 0.867 and 0.455 | 0.469 and 1.16
CC(CO)N1C(=O)[C@@H]2C3C(=O)OCCC=C[C@H]3OC23C=CCN(c2ccc4ccccc4c2)C(=O)[C@@H]13 (stereo not given in full) | 0.6 and -0.266 | 1.09 (inactive) and -1.28 (inactive) | -0.169 (inactive) and -1.95 (inactive) | 0.127 (inactive) and -0.589 (inactive) | 3.39 and 0.763 | -0.138 (inactive) and -0.757 (inactive) | -0.116 and -0.192 | -0.571 and -0.51 | 0.259 and 0.0899 | -0.324 and -0.343 | 0.971 and 0.0013 | 0.0565 and -0.627 | 0.691 and -0.64 | 0.132 (inactive) and 0.555 (inactive) | -0.773 and -0.238 | -0.236 and -0.0124 | -1.06 and -0.897 | -0.352 and 0.329 | -1.6 and -0.929 | 0.665 and 0.142
C#CCN1C(/C=C/c2ccccc2)C(=O)OC[C@H]1c1ccccc1 (stereo not given in full) | -0.0815 and 0.365 | -3.12 (inactive) and -0.539 (inactive) | -7.61 (inactive) and -3.7 (inactive) | -3.5 (inactive) and -1.57 (inactive) | 0.447 and 2.09 | 1.07 (inactive) and 0.53 (inactive) | -0.0766 and -0.215 | 0.899 and 0.231 | 0.719 and 0.768 | -0.0304 and -0.0311 | 0.025 and 1.16 | -0.23 and -0.207 | -0.688 and -0.55 | -2.64 (inactive) and -0.366 (inactive) | 0.33 and 0.0389 | 0.658 and 0.0786 | 0.62 and 0.18 | 0.755 and 0.747 | 0.69 and 0.375 | 0.902 and 0.0774
C=CCN(C(=O)C(c1cccs1)N(CCOCCO)C(=O)/C=C\C(=O)O)C(C)(C)C (stereo not given) | -1.16 and -0.597 | 0.592 (inactive) and 0.385 (inactive) | -1.35 (inactive) and -0.863 (inactive) | 0.103 (inactive) and 0.0577 (inactive) | -2.06 and 0.15 | 1.41 (inactive) and 0.711 (inactive) | -0.0674 and -0.167 | -1.85 and -2.31 | -1.9 and -0.936 | -0.277 and -0.339 | -1.45 and 1.17 | -0.214 and -0.188 | 0.336 and 0.718 | -0.0364 (inactive) and 0.0433 (inactive) | -1.34 and -1.24 | -1.46 and -0.651 | -1.21 and -0.944 | -1.64 and -1.94 | -2.14 and -2.17 | -0.96 and -1.53
C[C@@H]1CN2[C@@H](CC[C@@H](C)[C@@H]2c2ccc(Br)cc2)C(=O)O1 | -0.477 and -0.0962 | 0.327 (inactive) and -1.72 (inactive) | 0.398 (inactive) and -0.794 (inactive) | 1.74 (inactive) and -0.538 (inactive) | -0.625 and 0.0053 | 0.0454 (inactive) and 0.082 (inactive) | -0.166 and -0.18 | 0.0137 and 0.546 | -0.307 and -0.733 | -0.111 and -0.154 | -0.638 and -0.597 | -0.295 and -0.239 | -0.211 and -0.583 | -0.142 (inactive) and -1.21 (inactive) | -0.0428 and 0.337 | -0.534 and -0.046 | 0.167 and 0.49 | -0.579 and -0.462 | 0.313 and 0.233 | 0.502 and 0.45
COC(=O)[C@@]1(Cc2ccc(OC)cc2)[C@H]2c3cc(C(=O)N(C)C)n(Cc4ccc(O)c(OC)c4)c3C[C@H]2CN1C(=O)c1ccccc1 | -0.406 and 0.571 | 0.403 (inactive) and -0.731 (inactive) | 1.08 (inactive) and 1.73 (inactive) | 0.374 (inactive) and 2.03 (inactive) | 3.65 and 3.34 | 0.151 (inactive) and 0.266 (inactive) | 0.437 and 0.261 | 0.219 and 0.19 | 0.807 and 1.07 | 0.0395 and 0.0354 | 1.17 and 1.27 | 0.714 and 0.773 | 1.08 and 0.94 | -2.55 (inactive) and -2.51 (inactive) | 0.113 and 1.15 | 0.568 and -0.198 | -0.14 and -0.143 | 0.418 and 0.592 | -0.529 and -0.128 | 0.876 and 0.416
C[C@@H]1CC[C@H]2C(=O)N3[C@@H](CC[C@@H](C)[C@@H]3c3ccc(-c4ccco4)cc3)C(=O)N2[C@H]1c1ccc(-c2ccco2)cc1 | 1.56 and 1.49 | -0.0519 (inactive) and -0.0158 (inactive) | 0.453 (inactive) and -1.28 (inactive) | 0.849 (inactive) and -0.324 (inactive) | 2.17 and 0.787 | 0.196 (inactive) and 0.917 (inactive) | 0.0935 and 0.525 | 1.34 and 1.77 | 1.04 and 1.06 | 0.0374 and 0.181 | 1.22 and 1.69 | 0.289 and 0.596 | 0.0051 and 1.11 | -0.328 (inactive) and -1.24 (inactive) | 0.765 and 1.37 | 1.32 and 1.28 | 0.737 and 1.7 | 1.36 and 1.4 | 1.25 and 1.68 | 1.01 and 1.92
